Eight compounds from PubChem BioAssay (NCI) can be followed below.

Molecules are shown by their SMILES. This is part of a sample that, as a whole, favours compounds with a hit. Of some 83,000 tested, about 20% had one in any assay.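 Testing used 96-well plates and a 48-hour single-concentration exposure. Example: -40 means 40% of the starting cells died.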 Unmarked numbers belong to inactive results. Activity calls are given as the source filed them. The calls were made as follows: active = growth percent below 10; inactive = the rest.

Test systems include HCT-15 colon; HT29 colon; SNB-75 CNS; SNB-19 CNS; U251 CNS; PC-3 prostate; SK-MEL-5 melanoma; UACC-62 melanoma; LOX IMVI melanoma; SK-MEL-28 melanoma; SK-MEL-2 melanoma; EKVX NSCLC; SN12C renal; UO-31 renal; TK-10 renal; ACHN renal; CAKI-1 renal; A498 renal; CCRF-CEM leukemia; MOLT-4 leukemia.
What all share (assay): NCI-60 one-dose screen, 48 h (100 = growth as untreated, 0 = no growth, -100 = all killed)
Common to all, as to settings: 10 µM unless noted

As for `COc1ccc(N)c(N)c1`, the growth in the test on HCT-15 colon was 101%; in the test on HT29 colon, 104%; in the test with SNB-75 CNS, 85.7%; in the test on SNB-19 CNS it was 96.7%; in the test on U251 CNS, 107%; in the test on PC-3 prostate, 99.4%. In addition, the growth was 105% in the test with SK-MEL-5 melanoma; 93.6% in the test on UACC-62 melanoma; 99.3% in the test with LOX IMVI melanoma; 111% in the test with SK-MEL-28 melanoma; 121% in the test with SK-MEL-2 melanoma; 105% in the test with EKVX NSCLC. Also, the growth is 100% in the test with SN12C renal; 75.3% in the test with UO-31 renal; 113% in the test on TK-10 renal; 97.3% in the test with ACHN renal; 94.4% with CAKI-1 renal; 95.1% in the test with A498 renal. Further, in the test with CCRF-CEM leukemia, the growth was 83.1%.
Take `COC(=O)Nc1ccc(-c2nc(-c3cccc(OC)c3)c(-c3ccnc(Br)c3)[nH]2)cc1`: the growth in the test with HCT-15 colon is 17.8%; in the test with HT29 colon, 50.5%; in the test on SNB-75 CNS it was 37.5%; with SNB-19 CNS, 61.6%; with U251 CNS, 51.5%; in the test with PC-3 prostate, 34%. In addition, the growth in the test with SK-MEL-5 melanoma is 50.2%; in the test on UACC-62 melanoma, 47.2%; with LOX IMVI melanoma, 23.6%; in the test on SK-MEL-28 melanoma, 62.3%; in the test with SK-MEL-2 melanoma, 72.1%; with EKVX NSCLC, 55.5%. Further, the growth with SN12C renal is 67%; in the test on UO-31 renal, 38.6%; with TK-10 renal, 77.9%; in the test with ACHN renal it was 53.4%; with CAKI-1 renal, 52%; in the test with A498 renal it was 48.4%. For the same compound, the growth with CCRF-CEM leukemia was 34.9%; with MOLT-4 leukemia, 30.9%.
For the compound `COc1cc(/C=C2\C(=O)Nc3ccc(Br)cc32)cc(OC)c1OC`, the growth in the test with HCT-15 colon was 38.6%; in the test with HT29 colon, 24.4%; in the test with SNB-75 CNS, 36.5%; in the test on SNB-19 CNS, 81%; in the test on U251 CNS it was 51%; in the test with PC-3 prostate it was 60.4%. The growth in the test on SK-MEL-5 melanoma was 56.9%; with UACC-62 melanoma, 51.6%; with LOX IMVI melanoma, 57.2%; with SK-MEL-28 melanoma, 80.2%; in the test with SK-MEL-2 melanoma, 84%; in the test on EKVX NSCLC, 72.2%. The growth with SN12C renal is 80.9%; in the test on UO-31 renal it was 54.7%; with TK-10 renal, 82.5%; with ACHN renal, 79.1%; in the test on CAKI-1 renal, 42.1%; with A498 renal it was 55.7%.
For `CC([C@H]1CCC2C3CCC4C[C@@H](NC=O)CC[C@]4(C)C3CC[C@@]21C)N(C)C` (stereo partly specified), the growth with HCT-15 colon is -59.7% (active); in the test on HT29 colon, -49.4% (active); with SNB-75 CNS it was -1.26% (active); in the test on SNB-19 CNS it was 44.6%; with U251 CNS, 4.82% (active); with PC-3 prostate it was 5.08% (active). The growth in the test with SK-MEL-5 melanoma was -96.7% (active); with UACC-62 melanoma, -51.3% (active); in the test on LOX IMVI melanoma, -58.7% (active); in the test on SK-MEL-28 melanoma it was -94.2% (active); with SK-MEL-2 melanoma, -7.03% (active); in the test with EKVX NSCLC, 29%. Moreover, the growth in the test with SN12C renal is 19.9%; in the test with UO-31 renal it was 0.264% (active); with TK-10 renal, 49.1%; in the test with ACHN renal, 6.15% (active); in the test with CAKI-1 renal, -10.1% (active); in the test with A498 renal it was 29.1%. Further, the growth in the test on CCRF-CEM leukemia is -21.6% (active); in the test on MOLT-4 leukemia, -49.9% (active).
Regarding `CN1CCN(Cc2ccc(NC(=O)c3ccc(C(C)(C)C)c(C#Cc4cnc5cccnn45)c3)cc2C(F)(F)F)CC1`, the growth in the test with HCT-15 colon is -73.2% (active); in the test with HT29 colon, -83.5% (active); in the test with SNB-75 CNS, 74.8%; in the test with SNB-19 CNS, -63.1% (active); in the test with U251 CNS, -87.9% (active); in the test on PC-3 prostate it was -65.6% (active). Moreover, the growth was -60.3% (active) in the test on SK-MEL-5 melanoma; -71% (active) in the test with UACC-62 melanoma; -87.7% (active) in the test on LOX IMVI melanoma; -68.8% (active) with SK-MEL-28 melanoma; 33.7% with SK-MEL-2 melanoma; -32.8% (active) with EKVX NSCLC. The growth with SN12C renal was -67.4% (active); in the test on UO-31 renal it was -47% (active); with TK-10 renal, -93.8% (active); with ACHN renal, -75.2% (active); in the test on CAKI-1 renal, -45.1% (active); with A498 renal, 75.5%. Moreover, the values for the growth in the test with CCRF-CEM leukemia and with MOLT-4 leukemia were -36.7% (active) and -57% (active), respectively.
As to `O=C(Nc1ccc(Cl)cc1F)c1cc(Cl)ccc1O`, the growth with HCT-15 colon is -4.97% (active); with HT29 colon it was 19.5%; in the test with SNB-75 CNS, -6.93% (active); in the test on SNB-19 CNS, 13.6%; in the test with U251 CNS, 9.73% (active); in the test on PC-3 prostate it was 0.161% (active). In addition, the growth in the test with SK-MEL-5 melanoma is -90.5% (active); with UACC-62 melanoma, -41.2% (active); with LOX IMVI melanoma, -18.9% (active); in the test with SK-MEL-28 melanoma it was -3.71% (active); in the test on SK-MEL-2 melanoma it was -28.3% (active); in the test with EKVX NSCLC, 5.1% (active). The growth with SN12C renal was -11% (active); in the test with UO-31 renal it was -14.6% (active); with TK-10 renal, 15.6%; with ACHN renal it was -1.72% (active); with CAKI-1 renal, 1.59% (active); with A498 renal it was -51.8% (active). Besides, the growth in the test on CCRF-CEM leukemia is 15.8%.
Take `OC(c1ccccc1)C(NC(Cc1ccccc1)c1ccccc1)c1ccccc1` (stereo unspecified): the growth in the test with HCT-15 colon is 89.2%; in the test on HT29 colon, 71.3%; in the test on SNB-75 CNS, 90.9%; with SNB-19 CNS, 87.6%; with U251 CNS it was 86.4%; with PC-3 prostate, 80.5%. The growth with SK-MEL-5 melanoma was 94.6%; in the test on UACC-62 melanoma, 69.4%; in the test on LOX IMVI melanoma it was 89.2%; in the test with SK-MEL-28 melanoma it was 97.8%; in the test with SK-MEL-2 melanoma, 93.1%; in the test on EKVX NSCLC, 92%. Moreover, the growth in the test with SN12C renal is 87.1%; with UO-31 renal, 72.2%; with TK-10 renal, 92.2%; in the test on ACHN renal, 90.7%; in the test on CAKI-1 renal it was 77.4%; in the test with A498 renal, 74.6%. Moreover, the growth is 93.3% in the test on CCRF-CEM leukemia and 71.2% in the test with MOLT-4 leukemia.
Take `O=C(Oc1cccc2ccccc12)Oc1cccc2ccccc12`: the growth in the test with HCT-15 colon was 106%; with HT29 colon, 118%; in the test with SNB-75 CNS, 94.6%; in the test on SNB-19 CNS, 103%; with U251 CNS it was 103%; with PC-3 prostate, 71.6%. Further, the growth in the test with SK-MEL-5 melanoma is 106%; in the test on UACC-62 melanoma, 103%; with LOX IMVI melanoma it was 99.2%; with SK-MEL-28 melanoma, 118%; in the test with SK-MEL-2 melanoma, 104%; in the test on EKVX NSCLC it was 88.3%. The growth is 97.2% in the test with SN12C renal; 55% with UO-31 renal; 139% in the test with TK-10 renal; 98% in the test with ACHN renal; 86.8% in the test on CAKI-1 renal; 107% with A498 renal. The figures for the growth in the test on CCRF-CEM leukemia and with MOLT-4 leukemia were 88.7% and 93.2%, respectively.
